# Compounds with a hit are over-represented: about 12% of the library has one in this group of screens.
# G9a inh: qHTS Assay for Inhibitors of Histone Lysine Methyltransferase G9a | Potency, µM (highest dose often 102 µM), for inactives: at the highest dose activity, negative = inhibition, actives largely listed as inhibitors | AID 504332, 2011 | 350,000 compounds, 8.8% hits | G9a H3K9 monomethylation, AlphaScreen, 2 h | Histone-lysine N-methyltransferase EHMT2 (Homo sapiens), Q96KQ7; also: % is scaled to controls: 0 for no effect and ±100 for the full control effect; nearly all actives have a fitted effect of over 75% in size
#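 Using a bead-based AlphaScreen, monomethylated H3K9 product from 2 h room-temperature reactions (G9a 20 nM, peptide 500 nM, SAM 20 uM) was detected with 0.5 ug/mL rabbit anti-H3K9me1 antibody.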
# L3MBTL1 inh: qHTS Assay for the Inhibitors of L3MBTL1; 230,000 compounds, 0.66% hits; Lethal(3)malignant brain tumor-like protein 1 (Homo sapiens), Q9Y468; Potency, µM (titrated, usually from 57.1 µM), without a hit: at the top dose activity, negative = inhibition, usual class: inhibitors; AlphaScreen L3MBTL1–H3K9me1 peptide binding; also: % is scaled to controls: 0 for no effect and ±100 for the full control effect; nearly all actives have a fitted effect of over 60% in size
#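 AlphaScreen assay: L3MBTL1 (50 nM final) was preincubated 30 min at room temperature with biotinylated H3(1-15)K9me1 peptide (75 nM final), then 30 min with library compounds; streptavidin donor and nickel chelate acceptor beads (10 ug/mL final) added, 30 min dark.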
# BAZ2B inh: qHTS Assay for Inhibitors of BAZ2B; AlphaScreen BAZ2B-H3K14Ac peptide displacement; Potency, µM (titrated, usually from 114 µM), without a hit: top-dose activity change, negative = inhibition, hits mostly inhibitors; 360,000 compounds, 4.4% hits; also: % is scaled to controls: 0 for no effect and ±100 for the full control effect; nearly all actives have a fitted effect of over 60% in size
#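 Compounds, titrated to a top concentration of 110 uM, were incubated 30 min at room temperature with preformed BAZ2B/acetyl-K14 H3 peptide complex (50 nM each). Proximity signal was measured by AlphaScreen after 20 min with beads.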
# HP1b binding inh: HTS for Inhibitors of HP1-beta Chromodomain Interactions with Methylated Histone Tails. AlphaScreen HP1-beta / biotin-H3K9me3 peptide binding. Potency, µM (highest dose often 114 µM), inactives show at the highest dose activity change, negative = inhibition, most hits filed as inhibitors. Chromobox protein homolog 1 (Homo sapiens), P83916. 390,000 compounds, 0.56% hits; also: nearly all actives have a fitted effect of over 70% in size
#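 AlphaScreen: HP1-beta (50 nM) preformed 30 min with biotin-H3(1-18)K9me3 peptide (50 nM) in PBS pH 7.4, 0.01% Tween-20. Compound added for 30 min at RT, then streptavidin donor/nickel chelate acceptor beads (10 ug/mL) for 30 min.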
# Sfp inh: qHTS Assay for Inhibitors of Bacillus subtilis Sfp phosphopantetheinyl transferase (PPTase); 4'-phosphopantetheinyl transferase ffp (Bacillus subtilis), Q9F4F7; Biochemical Sfp PPTase activity, qHTS; Potency, µM, for the others: largest response in the series, negative = inhibition, most hits filed as inhibitors; 310,000 compounds, 3.5% hits; AID 1490, 2009;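 also: the enzyme is Sfp with the accession as filed and its product quenches rhodamine fluorescence; 0% = enzyme reaction without inhibitor and -100% = no enzyme wells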
#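 Sfp 15 nM + cpd, 15 min RT; start w/ rhodamine-CoA 5 uM, BHQ-2-YbbR 12.5 uM (final); 50 mM Hepes pH 7.6, 10 mM MgCl2, 0.01% NP-40, 0.01% BSA; read 525/598 nm at 0 and 30 min.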
# JMJD2A Tudor inh: qHTS Assay for Inhibitors of JMJD2A-Tudor Domain | AID 504339, 2011 | AlphaScreen JMJD2A-Tudor / H3K4me3 peptide binding | 390,000 compounds, 4.4% hits | Lysine-specific demethylase 4A (Homo sapiens), O75164 | Potency, µM (doses to about 114 µM), for inactives: top-dose activity change, negative = inhibition, usual class: inhibitors; also: % is scaled to controls: 0 for no effect and ±100 for the full control effect; nearly all actives have a fitted effect of over 50% in size
# * marks the source's active call; other numbers are inactive results; ? = inconclusive; / = no result shown; [ ] = remark or other dose. Calls follow the shape of the dose curve; as a rule, active = well fitted curve in the direction sought with a large enough effect; inconclusive = small, poorly fitted or top-dose-only effect, or another doubt; inactive = no such curve, though single readings can be large; an effect the other way counts as inactive or inconclusive. Potency is read from the fitted curve at half-maximal effect.
SMILES,G9a inh,L3MBTL1 inh,BAZ2B inh,HP1b binding inh,Sfp inh,JMJD2A Tudor inh
CCCNc1c(N)n(-c2ccccc2)c(=O)[nH]c1=O,35µM*,/,56µM*,14%,-11%,?
Nc1ccc2nc3c(=O)n(CCc4ccccc4)c(=O)[nH]c3nc2c1,/,/,7%,25%,-18%,0%
CN(C)c1ccc(C(CNC(=O)COc2ccc(Cl)cc2)N2CCCC2)cc1 (configuration not stated),50µM*,/,35µM*,31%,-13%,3%
COc1ccc(N(CC(=O)NCc2ccccc2Cl)S(=O)(=O)c2c(C)nn(C)c2C)cc1,6%[59 µM],/,/,19%,/,-16%
COc1ccc(/C=N/n2cnn(Cc3ccccc3Cl)c2=S)cc1OC,40µM*,-13%,-28%,?,?,-26%
CCc1ccc(-c2cc(C)no2)cc1S(=O)(=O)Nc1ccc(Cl)cc1,12%[59 µM],/,7%,8%,/,-21%
COc1ccc(C(=O)NNC(=O)C(=O)N2CCCCC2)cc1OC,?,/,-5%,19%,-5%,25µM*
COc1ccc(Nc2c(-c3ccc(C)o3)nc3ccc(Cl)cn23)cc1,-12%[59 µM],/,-1%,34%,/,-4%
O=C(CNC(=O)[C@@H]1Cc2ccccc2CN1)NCc1ccco1,71µM*,/,-12%[57.1 µM],48%,1%,-17%
CCOC(=O)CSC1=C(C#N)C(c2ccccc2F)C(C(C)=O)=C(C)N1 (configuration not stated),?,-1%,8%,42%,63µM*,?
Cc1c(/C=C(\C#N)C(=O)Nc2cccc(Cl)c2)c2ccccc2n1Cc1ccccc1,-17%[59 µM],/,-4%,38%,/,-17%
O=S(=O)(NCC(c1ccco1)N1CCN(c2ccccc2)CC1)c1ccccc1 (configuration not stated),1%[59 µM],/,-36%,23%,/,-25%
C#CCOCCOCCOCCNc1nc(N2CCN(C(=O)[C@H](CCCCN)n3cc(C(N)CO)nn3)CC2)nc(N2CCN(C(=O)[C@H](CCC(=O)O)n3cc(C(N)Cc4ccc(O)cc4)nn3)CC2)n1 (some centres not stated),?,/,18µM*,/,-30%,/
NNC(=O)c1sc2nc(N3CCOCC3)c3c(c2c1N)CCCC3,?,/,-28%,34%,8%,-22%
Cc1cccc(-c2nc3scc(CCNS(=O)(=O)c4ccc5c(c4)OCCO5)n3n2)c1,-21%[59 µM],/,-2%,31%,/,-4%
O=C(NCCCN1CCN(c2ccccc2F)CC1)c1ccc2nc(N3CCCCC3)sc2c1,11µM*,/,-11%,-19%,/,?
Cc1ccc(CNc2nc3ccccc3n3c(C)nnc23)cc1,1%[59 µM],/,1%,15%,/,-15%
COc1ccc(CNC[C@@H](CCCCN(C)Cc2ccc(OC)cc2)N2C[C@H](c3ccccc3)N(CCc3ccc(Cl)c(Cl)c3)C(=O)C2=O)cc1,?,-27%,?,-9%,28µM*,40µM*
Cc1nn(C)c(Sc2ccccc2N)c1[N+](=O)[O-],7.9µM*,-14%,-37%,-17%,3.5µM*,18µM*
CSc1cc2c(cc1C(F)(F)F)N(C(=O)Nc1cccnc1)CC2,/,/,/,/,2%,/
N#Cc1cc2c(nc1SCc1ccncc1)CCC2,3.2µM*,0%,3%,10%,50µM*,22µM*
COCCn1c(SCc2cccnc2)nnc1-c1ccco1,?,/,-2%,37%,20µM*,-6%
OC(COC1CCCCC1)CN1CCCCC1 (configuration not stated),7.9µM*,/,56µM*,-20%,-11%,79µM*
COCCCNCCOCCSc1ccc(Cl)cc1,?,6%,?,?,50µM*,1.8µM*
c1ccc(-c2csc3ncn4nnnc4c23)cc1,-22%[12.7 µM],14%,0%,?,18%,14µM*
SMILES,G9a inh,L3MBTL1 inh,BAZ2B inh,HP1b binding inh,Sfp inh,JMJD2A Tudor inh
COc1ccc(-c2nn(-c3ccccc3)cc2/C=N/O)cc1OC,-28%,/,-23%,55%,13%,-15%
COc1cc(OC)cc(N2C(=O)N(Cc3ccc(C(C)(C)C)cc3)c3ccccc3S2(=O)=O)c1,1%[59 µM],/,-5%,21%,/,-4%
Cc1ccc(C2CC(C(F)(F)F)n3ncc(C(N)=O)c3N2)cc1 (configuration not stated),-1%,-7%,6%,8%,0%,-12%
COc1cccc(C(=O)/C=C/Nc2ccc(S(=O)(=O)Nc3ccc(C(C)=O)cc3)cc2)c1,50µM*,-10%,-3%,-18%,48%,-14%
O=C(NCC(c1ccco1)N1CCCC1)c1ccccc1Sc1ccc(C(F)(F)F)cc1[N+](=O)[O-] (configuration not stated),10µM*,-11%,?,-29%,/,?
Cc1ccsc1CN1CCN(c2ccccn2)CC1,?,-6%,50µM*,-53%,-11%,1.8µM*
CCNCc1cc(Cl)c(OCc2ccccc2)c(OCC)c1,-43%,2%,-30%,35%,-9%,-6%
COc1ccc2c(c1)c1c(c(=O)n(-c3ccc(F)c(Cl)c3)c(=O)n1Cc1ccccc1C)n2C,-5%[59 µM],/,-13%,30%,/,-1%
Cc1cc(C)c(S(=O)(=O)N2CCC(N3CCN(Cc4ccc(F)cc4)C(=O)C3=O)CC2)c(C)c1,-2%[12.7 µM],/,-10%,33%,/,-5%
COc1ccccc1Cc1nnc(NC(=O)C2CCN(C(=O)c3ccco3)CC2)s1,10µM*,/,-20%,?,45µM*,-11%
Cc1ccc(NC(=O)CN2C=NS(=O)(=O)c3ccccc32)cc1,3%[59 µM],/,-1%,6%,/,-17%
Cc1ccc(C2N3CC4(C)CN2CC(c2ccccc2)(C3)C4=O)cc1 (configuration not stated),-3%[59 µM],/,-27%,32%,/,-19%

# High-throughput results from PubChem.
